{"source": "paper PMC11006913", "test_in_all_cases": "PBM; 200 nM protein, PBS", "conditions_in_all_cases": "dsDNA, one strand shown", "key": {"HOXA4 [1]": {"target": "HOXA4 (Homo sapiens, UniProt Q00056 201-287, W262R)", "sequence (Q00056 201-287 W262R)": "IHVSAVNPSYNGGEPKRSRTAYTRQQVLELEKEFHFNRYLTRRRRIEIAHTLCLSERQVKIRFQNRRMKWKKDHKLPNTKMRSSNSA"}, "PRRX1 [2]": {"target": "PRRX1 (Homo sapiens, UniProt P54821 80-166, F113S)", "sequence (P54821 80-166 F113S)": "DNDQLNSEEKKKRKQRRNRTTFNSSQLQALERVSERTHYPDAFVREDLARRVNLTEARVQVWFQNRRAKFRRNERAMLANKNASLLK"}, "HOXA2 [3]": {"target": "HOXA2 (Homo sapiens, UniProt O43364 129-215, R185T)", "sequence (O43364 129-215 R185T)": "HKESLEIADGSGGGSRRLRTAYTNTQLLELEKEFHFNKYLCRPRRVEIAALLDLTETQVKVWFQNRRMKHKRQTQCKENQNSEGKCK"}, "HOXA4 [4]": {"target": "HOXA4 (Homo sapiens, UniProt Q00056 201-287, R217L)", "sequence (Q00056 201-287 R217L)": "as the sequence (Q00056 201-287 W262R) above, with R17L, R62W counted along it"}, "MSX2 [5]": {"target": "MSX2 (Homo sapiens, UniProt P35548 130-214, R199I)", "sequence (P35548 130-214 R199I)": "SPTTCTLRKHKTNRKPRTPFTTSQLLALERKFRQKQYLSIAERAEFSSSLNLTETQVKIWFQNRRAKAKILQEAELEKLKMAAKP"}, "HOXA2 [6]": {"target": "HOXA2 (Homo sapiens, UniProt O43364 129-215, R185K)", "sequence (O43364 129-215 R185K)": "as the sequence (O43364 129-215 R185T) above, with T57K counted along it"}, "HOXA4 [7]": {"target": "HOXA4 (Homo sapiens, UniProt Q00056 201-287)", "sequence (Q00056 201-287)": "as the sequence (Q00056 201-287 W262R) above, with R62W counted along it"}, "MSX2 [8]": {"target": "MSX2 (Homo sapiens, UniProt P35548 130-214)", "sequence (P35548 130-214)": "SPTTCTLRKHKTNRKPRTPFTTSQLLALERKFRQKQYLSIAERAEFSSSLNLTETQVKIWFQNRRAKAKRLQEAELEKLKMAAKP"}, "MSX2 [9]": {"target": "MSX2 (Homo sapiens, UniProt P35548 130-214, F161Y)", "sequence (P35548 130-214 F161Y)": "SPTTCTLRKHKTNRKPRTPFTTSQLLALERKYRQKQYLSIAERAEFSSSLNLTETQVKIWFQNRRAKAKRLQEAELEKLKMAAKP"}, "HOXA2 [10]": {"target": "HOXA2 (Homo sapiens, UniProt O43364 129-215, Y150S)", "sequence (O43364 129-215 Y150S)": "as the sequence (O43364 129-215 R185T) above, with Y22S, T57R counted along it"}, "HOXA4 [11]": {"target": "HOXA4 (Homo sapiens, UniProt Q00056 201-287, W262F)", "sequence (Q00056 201-287 W262F)": "as the sequence (Q00056 201-287 W262R) above, with R62F counted along it"}, "PRRX1 [12]": {"target": "PRRX1 (Homo sapiens, UniProt P54821 80-166)", "sequence (P54821 80-166)": "as the sequence (P54821 80-166 F113S) above, with S34F counted along it"}, "HOXA2 [13]": {"target": "HOXA2 (Homo sapiens, UniProt O43364 129-215)", "sequence (O43364 129-215)": "as the sequence (O43364 129-215 R185T) above, with T57R counted along it"}, "SIX6 [14]": {"target": "T1, SIX6 (Homo sapiens, UniProt O95475 114-200, L167I)", "T1 sequence": "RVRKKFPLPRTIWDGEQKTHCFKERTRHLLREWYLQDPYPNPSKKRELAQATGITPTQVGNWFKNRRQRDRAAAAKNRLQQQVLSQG"}, "SIX6 [15]": {"target": "T2, SIX6 (Homo sapiens, UniProt O95475 114-200, L167V)", "T2 sequence": "T1 sequence with I54V"}, "SIX6 [16]": {"target": "T3, SIX6 (Homo sapiens, UniProt O95475 114-200, T165I)", "T3 sequence": "T1 sequence with T52I, I54L"}, "HOXC10 [17]": {"target": "HOXC10 (Homo sapiens, UniProt Q9NYD6 254-340)", "sequence (Q9NYD6 254-340)": "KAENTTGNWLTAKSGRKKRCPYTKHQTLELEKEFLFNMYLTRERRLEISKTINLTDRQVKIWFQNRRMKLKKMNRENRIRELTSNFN"}, "HOXC10 [18]": {"target": "HOXC10 (Homo sapiens, UniProt Q9NYD6 254-340, K271E)", "sequence (Q9NYD6 254-340 K271E)": "as the sequence (Q9NYD6 254-340) above, with K18E counted along it"}, "HOXC9 [19]": {"target": "HOXC9 (Homo sapiens, UniProt P31274 178-260, K195R)", "sequence (P31274 178-260 K195R)": "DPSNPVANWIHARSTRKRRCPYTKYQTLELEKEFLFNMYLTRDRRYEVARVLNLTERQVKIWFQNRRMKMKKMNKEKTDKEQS"}, "HOXC9 [20]": {"target": "HOXC9 (Homo sapiens, UniProt P31274 178-260)", "sequence (P31274 178-260)": "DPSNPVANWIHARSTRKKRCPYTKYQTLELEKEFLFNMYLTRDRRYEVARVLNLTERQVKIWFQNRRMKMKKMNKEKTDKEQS"}, "ALX1 [21]": {"target": "ALX1 (Homo sapiens, UniProt Q15699 118-204, L144V)", "sequence (Q15699 118-204 L144V)": "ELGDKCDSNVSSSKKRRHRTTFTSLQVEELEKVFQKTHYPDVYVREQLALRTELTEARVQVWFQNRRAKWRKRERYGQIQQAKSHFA"}, "HOXC9 [22]": {"target": "HOXC9 (Homo sapiens, UniProt P31274 178-260, R193K)", "sequence (P31274 178-260 R193K)": "as the sequence (P31274 178-260) above, with R16K counted along it"}, "ALX1 [23]": {"target": "ALX1 (Homo sapiens, UniProt Q15699 118-204, L144R)", "sequence (Q15699 118-204 L144R)": "as the sequence (Q15699 118-204 L144V) above, with V27R counted along it"}, "PROP1 [24]": {"target": "PROP1 (Homo sapiens, UniProt O75360 56-141)", "sequence (O75360 56-141)": "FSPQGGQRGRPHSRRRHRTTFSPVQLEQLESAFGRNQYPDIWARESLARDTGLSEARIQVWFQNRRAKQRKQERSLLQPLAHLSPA"}, "PROP1 [25]": {"target": "PROP1 (Homo sapiens, UniProt O75360 56-141, R99H)", "sequence (O75360 56-141 R99H)": "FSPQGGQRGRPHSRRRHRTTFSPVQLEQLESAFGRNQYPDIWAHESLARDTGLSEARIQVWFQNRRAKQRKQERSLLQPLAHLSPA"}, "HOXC9 [26]": {"target": "HOXC9 (Homo sapiens, UniProt P31274 178-260, R222W)", "sequence (P31274 178-260 R222W)": "as the sequence (P31274 178-260) above, with R45W counted along it"}, "PROP1 [27]": {"target": "PROP1 (Homo sapiens, UniProt O75360 56-141, F88S)", "sequence (O75360 56-141 F88S)": "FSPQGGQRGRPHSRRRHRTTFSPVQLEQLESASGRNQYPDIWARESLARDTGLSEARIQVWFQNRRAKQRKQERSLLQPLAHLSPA"}, "ALX1 [28]": {"target": "ALX1 (Homo sapiens, UniProt Q15699 118-204)", "sequence (Q15699 118-204)": "as the sequence (Q15699 118-204 L144V) above, with V27L counted along it"}, "SIX6 [29]": {"target": "T4, SIX6 (Homo sapiens, UniProt O95475 114-200, T139Q)", "T4 sequence": "T1 sequence with T26Q, I54L"}, "ALX4 [30]": {"target": "ALX4 (Homo sapiens, UniProt Q9H161 200-286)", "sequence (Q9H161 200-286)": "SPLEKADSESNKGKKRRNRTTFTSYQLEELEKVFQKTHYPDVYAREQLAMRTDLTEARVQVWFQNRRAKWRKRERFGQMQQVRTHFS"}, "ALX4 [31]": {"target": "ALX4 (Homo sapiens, UniProt Q9H161 200-286, Q225E)", "sequence (Q9H161 200-286 Q225E)": "as the sequence (Q9H161 200-286) above, with Q26E counted along it"}}, "note": "Residue numbers refer to the chain shown, from its start."}
{"sequence": "CCCCCCAG", "values": [{"measurement": "binding signal", "setting": "HOXA4 [1]", "value": "9.46 upbm affinity estimate (log intensity, higher = more binding, comparable within an allelic series)"}, {"measurement": "binding signal", "setting": "PRRX1 [2]", "value": "9 upbm affinity estimate (log intensity, higher = more binding, comparable within an allelic series)"}, {"measurement": "binding signal", "setting": "HOXA2 [3]", "value": "6.72 upbm affinity estimate (log intensity, higher = more binding, comparable within an allelic series)"}, {"measurement": "binding signal", "setting": "HOXA4 [4]", "value": "9.39 upbm affinity estimate (log intensity, higher = more binding, comparable within an allelic series)"}, {"measurement": "binding signal", "setting": "MSX2 [5]", "value": "9.41 upbm affinity estimate (log intensity, higher = more binding, comparable within an allelic series)"}, {"measurement": "binding signal", "setting": "HOXA2 [6]", "value": "9.81 upbm affinity estimate (log intensity, higher = more binding, comparable within an allelic series)"}, {"measurement": "binding signal", "setting": "HOXA4 [7]", "value": "9.42 upbm affinity estimate (log intensity, higher = more binding, comparable within an allelic series)"}, {"measurement": "binding signal", "setting": "MSX2 [8]", "value": "9.49 upbm affinity estimate (log intensity, higher = more binding, comparable within an allelic series)"}, {"measurement": "binding signal", "setting": "MSX2 [9]", "value": "9.5 upbm affinity estimate (log intensity, higher = more binding, comparable within an allelic series)"}, {"measurement": "binding signal", "setting": "HOXA2 [10]", "value": "10.1 upbm affinity estimate (log intensity, higher = more binding, comparable within an allelic series)"}, {"measurement": "binding signal", "setting": "HOXA4 [11]", "value": "9.4 upbm affinity estimate (log intensity, higher = more binding, comparable within an allelic series)"}, {"measurement": "binding signal", "setting": "PRRX1 [12]", "value": "9.37 upbm affinity estimate (log intensity, higher = more binding, comparable within an allelic series)"}, {"measurement": "binding signal", "setting": "HOXA2 [13]", "value": "6.91 upbm affinity estimate (log intensity, higher = more binding, comparable within an allelic series)"}]}
{"sequence": "CAGGAAGG", "values": [{"measurement": "binding signal", "setting": "HOXA4 [1]", "value": "9.86 upbm affinity estimate (log intensity, higher = more binding, comparable within an allelic series)"}, {"measurement": "binding signal", "setting": "PRRX1 [2]", "value": "9.25 upbm affinity estimate (log intensity, higher = more binding, comparable within an allelic series)"}, {"measurement": "binding signal", "setting": "HOXA2 [3]", "value": "6.96 upbm affinity estimate (log intensity, higher = more binding, comparable within an allelic series)"}, {"measurement": "binding signal", "setting": "HOXA4 [4]", "value": "9.68 upbm affinity estimate (log intensity, higher = more binding, comparable within an allelic series)"}, {"measurement": "binding signal", "setting": "HOXA2 [6]", "value": "10.3 upbm affinity estimate (log intensity, higher = more binding, comparable within an allelic series)"}, {"measurement": "binding signal", "setting": "HOXA4 [7]", "value": "9.59 upbm affinity estimate (log intensity, higher = more binding, comparable within an allelic series)"}, {"measurement": "binding signal", "setting": "HOXA2 [10]", "value": "10.4 upbm affinity estimate (log intensity, higher = more binding, comparable within an allelic series)"}, {"measurement": "binding signal", "setting": "HOXA4 [11]", "value": "9.73 upbm affinity estimate (log intensity, higher = more binding, comparable within an allelic series)"}, {"measurement": "binding signal", "setting": "PRRX1 [12]", "value": "8.96 upbm affinity estimate (log intensity, higher = more binding, comparable within an allelic series)"}, {"measurement": "binding signal", "setting": "HOXA2 [13]", "value": "7.14 upbm affinity estimate (log intensity, higher = more binding, comparable within an allelic series)"}]}
{"sequence": "AGATGATA", "values": [{"measurement": "binding signal", "setting": "SIX6 [14]", "value": "11.1 upbm affinity estimate (log intensity, higher = more binding, comparable within an allelic series)"}, {"measurement": "binding signal", "setting": "SIX6 [15]", "value": "10.9 upbm affinity estimate (log intensity, higher = more binding, comparable within an allelic series)"}, {"measurement": "binding signal", "setting": "SIX6 [16]", "value": "10.9 upbm affinity estimate (log intensity, higher = more binding, comparable within an allelic series)"}]}
{"sequence": "GCCAAGCC", "values": [{"measurement": "binding signal", "setting": "HOXA4 [1]", "value": "9.84 upbm affinity estimate (log intensity, higher = more binding, comparable within an allelic series)"}, {"measurement": "binding signal", "setting": "HOXC10 [17]", "value": "10.1 upbm affinity estimate (log intensity, higher = more binding, comparable within an allelic series)"}, {"measurement": "binding signal", "setting": "HOXA4 [4]", "value": "9.8 upbm affinity estimate (log intensity, higher = more binding, comparable within an allelic series)"}, {"measurement": "binding signal", "setting": "HOXA4 [7]", "value": "9.92 upbm affinity estimate (log intensity, higher = more binding, comparable within an allelic series)"}, {"measurement": "binding signal", "setting": "HOXC10 [18]", "value": "10 upbm affinity estimate (log intensity, higher = more binding, comparable within an allelic series)"}, {"measurement": "binding signal", "setting": "HOXA4 [11]", "value": "9.89 upbm affinity estimate (log intensity, higher = more binding, comparable within an allelic series)"}]}
{"sequence": "GAGGTTGC", "values": [{"measurement": "binding signal", "setting": "HOXA4 [1]", "value": "9.8 upbm affinity estimate (log intensity, higher = more binding, comparable within an allelic series)"}, {"measurement": "binding signal", "setting": "HOXC10 [17]", "value": "9.94 upbm affinity estimate (log intensity, higher = more binding, comparable within an allelic series)"}, {"measurement": "binding signal", "setting": "PRRX1 [2]", "value": "9.19 upbm affinity estimate (log intensity, higher = more binding, comparable within an allelic series)"}, {"measurement": "binding signal", "setting": "HOXA4 [4]", "value": "9.7 upbm affinity estimate (log intensity, higher = more binding, comparable within an allelic series)"}, {"measurement": "binding signal", "setting": "HOXA4 [7]", "value": "9.69 upbm affinity estimate (log intensity, higher = more binding, comparable within an allelic series)"}, {"measurement": "binding signal", "setting": "HOXC10 [18]", "value": "9.96 upbm affinity estimate (log intensity, higher = more binding, comparable within an allelic series)"}, {"measurement": "binding signal", "setting": "HOXA4 [11]", "value": "9.89 upbm affinity estimate (log intensity, higher = more binding, comparable within an allelic series)"}, {"measurement": "binding signal", "setting": "PRRX1 [12]", "value": "8.94 upbm affinity estimate (log intensity, higher = more binding, comparable within an allelic series)"}]}
{"sequence": "CCGAGAGG", "values": [{"measurement": "binding signal", "setting": "HOXA4 [1]", "value": "9.76 upbm affinity estimate (log intensity, higher = more binding, comparable within an allelic series)"}, {"measurement": "binding signal", "setting": "HOXC9 [19]", "value": "9.41 upbm affinity estimate (log intensity, higher = more binding, comparable within an allelic series)"}, {"measurement": "binding signal", "setting": "HOXA4 [4]", "value": "9.77 upbm affinity estimate (log intensity, higher = more binding, comparable within an allelic series)"}, {"measurement": "binding signal", "setting": "HOXC9 [20]", "value": "9.42 upbm affinity estimate (log intensity, higher = more binding, comparable within an allelic series)"}, {"measurement": "binding signal", "setting": "ALX1 [21]", "value": "6.38 upbm affinity estimate (log intensity, higher = more binding, comparable within an allelic series)"}, {"measurement": "binding signal", "setting": "HOXC9 [22]", "value": "9.45 upbm affinity estimate (log intensity, higher = more binding, comparable within an allelic series)"}, {"measurement": "binding signal", "setting": "ALX1 [23]", "value": "6.33 upbm affinity estimate (log intensity, higher = more binding, comparable within an allelic series)"}, {"measurement": "binding signal", "setting": "HOXA4 [7]", "value": "9.59 upbm affinity estimate (log intensity, higher = more binding, comparable within an allelic series)"}, {"measurement": "binding signal", "setting": "PROP1 [24]", "value": "6.47 upbm affinity estimate (log intensity, higher = more binding, comparable within an allelic series)"}, {"measurement": "binding signal", "setting": "PROP1 [25]", "value": "6.52 upbm affinity estimate (log intensity, higher = more binding, comparable within an allelic series)"}, {"measurement": "binding signal", "setting": "HOXC9 [26]", "value": "9.58 upbm affinity estimate (log intensity, higher = more binding, comparable within an allelic series)"}, {"measurement": "binding signal", "setting": "PROP1 [27]", "value": "6.64 upbm affinity estimate (log intensity, higher = more binding, comparable within an allelic series)"}, {"measurement": "binding signal", "setting": "ALX1 [28]", "value": "6.34 upbm affinity estimate (log intensity, higher = more binding, comparable within an allelic series)"}, {"measurement": "binding signal", "setting": "HOXA4 [11]", "value": "9.74 upbm affinity estimate (log intensity, higher = more binding, comparable within an allelic series)"}]}
{"sequence": "AGGGATCA", "values": [{"measurement": "binding signal", "setting": "SIX6 [14]", "value": "11.1 upbm affinity estimate (log intensity, higher = more binding, comparable within an allelic series)"}, {"measurement": "binding signal", "setting": "SIX6 [29]", "value": "11.1 upbm affinity estimate (log intensity, higher = more binding, comparable within an allelic series)"}]}
{"sequence": "GCGGACCC", "values": [{"measurement": "binding signal", "setting": "HOXA4 [1]", "value": "9.75 upbm affinity estimate (log intensity, higher = more binding, comparable within an allelic series)"}, {"measurement": "binding signal", "setting": "ALX4 [30]", "value": "8.35 upbm affinity estimate (log intensity, higher = more binding, comparable within an allelic series)"}, {"measurement": "binding signal", "setting": "ALX4 [31]", "value": "8.27 upbm affinity estimate (log intensity, higher = more binding, comparable within an allelic series)"}, {"measurement": "binding signal", "setting": "HOXA4 [4]", "value": "9.74 upbm affinity estimate (log intensity, higher = more binding, comparable within an allelic series)"}, {"measurement": "binding signal", "setting": "HOXA4 [7]", "value": "9.79 upbm affinity estimate (log intensity, higher = more binding, comparable within an allelic series)"}, {"measurement": "binding signal", "setting": "HOXA4 [11]", "value": "9.89 upbm affinity estimate (log intensity, higher = more binding, comparable within an allelic series)"}]}
